NPC1 prom act: qHTS Assay for NPC1 Promoter Activators; Potency, µM (series often up to 9.22 µM), without a hit: at the top dose activation, hits mostly activators; Huh7 NPC1 promoter luciferase reporter, 24 h; 320,000 tested, 2.4% active; also: % of control where 0% means no effect; nearly all actives have a fitted effect of over 60% in size
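Luminescence read-out of NPC1 promoter-driven luciferase in stably transfected Huh7 cells; compounds delivered in DMSO and left 24 h at 37C, 5% CO2, qHTS titration format.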
FLuc modulator: qHTS profiling assay for firefly luciferase inhibitor/activator using purifed enzyme and Km concentrations of substrates (counterscreen for miR-21 project). Luciferin 4-monooxygenase (Photinus pyralis), P08659. purified FLuc, Km substrates, luminescence inhibition. Potency, µM (series often up to 57.5 µM), for inactives: top-dose activity change, negative = inhibition, usual class: inhibitors. 360,000 tested, 6.9% active. AID 588342, 2011;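 also: plate controls were vehicle for no effect and reference inhibitor for full effect; nearly all actives have a fitted effect of over 55% in size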
Target sequence (P08659 whole entry, looked up): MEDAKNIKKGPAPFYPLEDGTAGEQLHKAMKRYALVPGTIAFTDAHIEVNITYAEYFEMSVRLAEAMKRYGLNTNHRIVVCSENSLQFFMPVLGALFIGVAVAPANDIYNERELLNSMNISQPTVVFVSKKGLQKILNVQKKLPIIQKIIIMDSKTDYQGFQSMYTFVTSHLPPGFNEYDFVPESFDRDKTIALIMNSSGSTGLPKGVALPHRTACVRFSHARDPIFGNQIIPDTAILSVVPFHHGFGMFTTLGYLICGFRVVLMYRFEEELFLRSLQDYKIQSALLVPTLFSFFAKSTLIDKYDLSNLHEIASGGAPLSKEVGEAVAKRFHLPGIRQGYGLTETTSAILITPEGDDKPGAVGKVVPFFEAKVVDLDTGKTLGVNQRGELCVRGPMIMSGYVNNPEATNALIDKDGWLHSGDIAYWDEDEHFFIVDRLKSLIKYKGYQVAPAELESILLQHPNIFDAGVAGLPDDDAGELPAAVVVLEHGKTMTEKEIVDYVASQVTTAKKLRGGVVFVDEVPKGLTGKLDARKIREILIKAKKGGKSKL
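Biochemical qHTS of compounds, final roughly 60 µM downward over six points, against 10 nM purified firefly luciferase using Km concentrations of substrates (10 uM D-luciferin, 10 uM ATP) in Tris acetate pH 7.5 buffer; luminescence output.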
SMN2 splice up: qHTS Assay for Enhancers of SMN2 Splice Variant Expression; HEK293 SMN2-luciferase splicing reporter, luminescence, 30-36 h; 210,000 tested, 2.8% active; Potency, µM (highest dose often 46.1 µM), for the others: top-dose activity change, positive = activation, actives largely listed as activators; also: % of control where 0% means no effect; nearly all actives have a fitted effect of over 55% in size
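HEK293 cells carry an SMN2 […]–luciferase reporter in which exon 7 inclusion puts luciferase in frame. Cells were plated 10-12 h before compound addition, then incubated 30-36 h at 37C. ONE-Glo luminescence was read; sodium butyrate at 4.5 mM final served as control.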
KinaseGlo FLuc: Counterscreen for Luciferase (Kinase-Glo TM) Inhibition; AID 1379, 2008; Potency, µM (highest dose often 38.3 µM), for inactives: at the highest dose activity change, negative = inhibition, most hits filed as inhibitors; Kinase-Glo luciferase, ATP luminescence, 8 min; 200,000 tested, 0.28% active; also: % is scaled to controls: 0 for no effect and ±100 for the full control effect; nearly all actives have a fitted effect of over 60% in size
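Compounds were added to a substrate mix at pH 7.2 (50 mM imidazole, 10 uM ATP, within the enzyme's linear range), followed by Kinase-Glo detection reagent; luminescence was measured after 8 minutes at ambient temperature.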
ELG1 genotox: qHTS screen for small molecules that induce genotoxicity in human embryonic kidney (HEK293T) cells expressing luciferase-tagged ELG1; HEK293T ELG1-luciferase reporter, luminescence, 16 h; Potency, µM (highest dose often 46 µM), for the others: at the top dose activity change, positive = activation, hits mostly activators; 330,000 tested, 1.3% active; also: % of control where 0% means no effect; nearly all actives have a fitted effect of over 60% in size
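Screening used a luciferase reporter fused to human ELG1 in HEK293T cells. Luminescence was read on a CCD plate imager after 16 hr exposure and 30 min ONE-Glo incubation.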
Rab9 promoter act: qHTS Assay for Rab9 Promoter Activators | 320,000 tested, 2.8% active | Huh7 Rab9 promoter-luciferase reporter, luminescence, 24 h | Potency, µM (highest dose often 9.22 µM), for the others: top-dose activation, negative = inhibition, hits mostly activators; also: % of control where 0% means no effect; nearly all actives have a fitted effect of over 60% in size
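Measured in stably transfected Huh7 cells bearing a Rab9 promoter–luciferase construct: 24 h compound treatment at 37 °C, followed by luminescence detection.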
* marks the source's active call; other numbers are inactive results; [ ] = another dose, or the depositor's remark. Compounds with a hit are over-represented: about 7.5% of the library has one in this group of screens. Calls follow the shape of the dose curve; as a rule, active = well fitted curve in the direction sought with a large enough effect; inconclusive = small, poorly fitted or top-dose-only effect, or another doubt; inactive = no such curve, though single readings can be large; an effect the other way counts as inactive or inconclusive. Potency is read from the fitted curve at half-maximal effect.

What do the screens show for `CCOC(=O)Cc1csc(NC(=O)Nc2ccc(F)cc2)n1`?
NPC1 prom act: 3.8%; FLuc modulator: 10.7µM*; ELG1 genotox: -10.4%; Rab9 promoter act: -1.3%

Results for COc1ccc(N2CCN(C(=O)c3cc(-c4ccc(C)c(F)c4)on3)CC2)cc1 ?
FLuc modulator: -9.1%

How did O=C(NCc1ccco1)c1ccc(Cn2c(SCc3ccc(F)cc3)nc3cccnc32)cc1 do in these assays?
FLuc modulator: 6.01µM*

How did COc1ccc(OC)c(-c2cc(C(=O)Nc3ccc(C)c(C)c3)no2)c1 do in these assays?
FLuc modulator: -15.5%; SMN2 splice up: -17.9%

What do the screens show for `CCc1ccc(-n2c3nc(=O)[nH]c(=O)c-3cc3c(C)nn(-c4ccccc4)c32)cc1`?
FLuc modulator: -6.3%; SMN2 splice up: 4.0%

Results for Cc1ccc(C(=O)COC(=O)CCC(=O)NC2CCCCC2)cc1C ?
NPC1 prom act: 0.5%; FLuc modulator: 9.53µM*; SMN2 splice up: 0.3%; KinaseGlo FLuc: -4.3%; ELG1 genotox: -2.7%; Rab9 promoter act: 1.7%

What do the screens show for `CCCCc1c(O)n(-c2ccccc2)[nH]c1=O`?
KinaseGlo FLuc: 0.1%[39.9 µM]

What do the screens show for `CNC(=S)N1CCN(c2nc3ccccc3s2)CC1`?
NPC1 prom act: inconclusive; FLuc modulator: 16.9µM*; KinaseGlo FLuc: -4.9%; ELG1 genotox: 17.1%; Rab9 promoter act: inconclusive

Results for O=C(COC(=O)c1cccc(C(=O)OCC(=O)c2ccc(Br)cc2)n1)c1ccc(Br)cc1 ?
NPC1 prom act: 4.9%; FLuc modulator: inconclusive; SMN2 splice up: -14.7%; KinaseGlo FLuc: -1.7%; ELG1 genotox: -0.1%; Rab9 promoter act: 4.4%

What do the screens show for `Cc1cc(C)cc(NC(=O)CN2C(=O)NC(C)(c3ccccc3)C2=O)c1` (stereo not drawn)?
NPC1 prom act: -6.2%; FLuc modulator: -19.6%; SMN2 splice up: -10.7%; KinaseGlo FLuc: -1.7%; ELG1 genotox: 2.1%; Rab9 promoter act: 11.9%

What do the screens show for `c1ccc(-c2cc3c(N4CCOCC4)ncnc3s2)cc1`?
NPC1 prom act: -2.8%; FLuc modulator: -12.5%; SMN2 splice up: -8.6%; KinaseGlo FLuc: 3.3%; ELG1 genotox: -7.7%; Rab9 promoter act: -6.2%

Results for Cc1ccc(NC(=O)NCCc2c(C)nn(C)c2C)cc1Cl ?
FLuc modulator: -10.1%

Results for CCN(C(=O)c1coc(=O)c2ccccc12)c1ccccc1C ?
FLuc modulator: -6.3%; SMN2 splice up: 5.6%

Results for COCCN1Cc2cccc(C(=O)Nc3ccc(C)c(C)c3)c2C1=O ?
NPC1 prom act: -1.4%; FLuc modulator: 7.57µM*; SMN2 splice up: -1.1%; KinaseGlo FLuc: -8.9%; ELG1 genotox: 10.3%; Rab9 promoter act: 15.5%

What do the screens show for `O=C(COc1ccccc1-c1nc(-c2ccccc2)no1)Nc1ccc([N+](=O)[O-])cc1`?
FLuc modulator: 2.7%

How did O=S(=O)(c1ccc(NC(=S)N/N=C/c2ccc(O)c(O)c2)cc1)N1CCOCC1 do in these assays?
NPC1 prom act: -1.6%; FLuc modulator: 16.9µM*; ELG1 genotox: 3.0%; Rab9 promoter act: -4.8%

Results for CCc1cccc2c(C(=O)COC(=O)C3=NNC(=O)CC3)c[nH]c12 ?
NPC1 prom act: -0.2%; FLuc modulator: -17.6%; SMN2 splice up: -1.5%; KinaseGlo FLuc: -2.7%; ELG1 genotox: -0.2%; Rab9 promoter act: -8.1%

How did Cc1cc(C)nc(-n2nc(C)c3c2NC(=O)CC3c2ccccc2OC(C)C)n1 (stereo not drawn) do in these assays?
FLuc modulator: -2.2%

Results for CC(=O)c1ccc2c(c1)C1C=CCC1C(c1ccncc1)N2 (stereo not drawn) ?
NPC1 prom act: 25.7%; FLuc modulator: 16.9µM*; SMN2 splice up: 14.9%; KinaseGlo FLuc: -7.5%; ELG1 genotox: 4.9%; Rab9 promoter act: 9.9%

How did Cc1ccc(NC(=O)c2ccc(-n3c(C)nnc3C)cc2)cc1F do in these assays?
FLuc modulator: -5.7%

Results for CCOc1cc(/C=C2\C(=O)N(c3ccc(C(N)=O)cc3)N=C2C)ccc1OC(=O)c1cccs1 ?
NPC1 prom act: -1.4%; FLuc modulator: inconclusive; SMN2 splice up: -2.9%; KinaseGlo FLuc: -1.2%; ELG1 genotox: 7.8%; Rab9 promoter act: 6.0%

Results for Cn1cccc1C(=O)N1CCC2(CC1)CCN(c1ccncc1)CC2 ?
SMN2 splice up: -54.8%; KinaseGlo FLuc: -4.0%

How did Cc1c(Cl)cccc1NC(=O)C(=O)NCCc1csc(-c2ccc(C(F)(F)F)cc2)n1 do in these assays?
FLuc modulator: 1.5%

What do the screens show for `Cc1ccc2c(C(=O)N3CCN(c4ccccc4)CC3)cc(-c3cccnc3)nc2c1C`?
NPC1 prom act: -6.6%; FLuc modulator: -2.2%; SMN2 splice up: 9.8%; KinaseGlo FLuc: 0.5%; ELG1 genotox: -3.4%; Rab9 promoter act: -5.6%

What do the screens show for `COc1cc2nc(N3CCCN(C)CC3)nc(NC3CCN(Cc4ccccc4)CC3)c2cc1OC`?
NPC1 prom act: -35.4%[46.1 µM]; Rab9 promoter act: -40.4%[46.1 µM]

How did O=C(NC1CC(=O)N(c2ccc(Cl)cc2)C1)c1ccc2c(c1)OCO2 (stereo not drawn) do in these assays?
FLuc modulator: -1.0%

How did N/C(=N\OC(=O)COc1ccccc1)c1ccncc1 do in these assays?
NPC1 prom act: 16.8%; FLuc modulator: inconclusive; ELG1 genotox: inconclusive; Rab9 promoter act: 20.9%

Results for O=C(Nc1nc2ccccc2s1)C1c2ccccc2Oc2ccccc21 ?
NPC1 prom act: -0.6%; FLuc modulator: 2.5%; SMN2 splice up: -22.3%; KinaseGlo FLuc: -0.1%; ELG1 genotox: 2.1%; Rab9 promoter act: -0.9%

How did O=C(NC1=NCCS1)c1sc2cc(F)ccc2c1Cl do in these assays?
NPC1 prom act: 5.01µM*; FLuc modulator: 2.39µM*; SMN2 splice up: 7.08µM*; KinaseGlo FLuc: -2.2%; ELG1 genotox: inconclusive; Rab9 promoter act: 2.24µM*

Results for O=C(CCCCCNC(=O)N1CCn2c1nc1ccccc12)NCc1ccc(Cl)cc1 ?
NPC1 prom act: -0.8%; FLuc modulator: 23.9µM*; ELG1 genotox: -3.2%; Rab9 promoter act: 0.3%

Results for CC(C)c1cnc2c(c1SCc1cccc(F)c1)c(=O)n(C)c(=O)n2C ?
FLuc modulator: 2.2%

Results for C=CCOc1c(Br)cc(/C=N/Nc2ccc(C(=O)O)cc2)cc1OCC ?
NPC1 prom act: 2.82µM*; FLuc modulator: 30.1µM*; SMN2 splice up: 8.91µM*; KinaseGlo FLuc: 1.8%; ELG1 genotox: inconclusive; Rab9 promoter act: 3.55µM*

Screening data as filed in PubChem.
